Screens (PubChem BioAssay)
D2 PAM-1: positively modulates the human D2 dopamine receptor allosterically. potentiation, % at 10 µM. HEK293 T-REx D2, calcium flux, EC20 dopamine potentiation. P14416. 340,000 tested, 0.34% active. AID 485347;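 active = potentiation over 3 SD above the plate norm, cut at about 30% in these data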; also: 0% is about no effect
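Tetracycline-induced HEK293 T-REx cells force-coupled to calcium signalling expressed D2; compounds were pin-added after a 10 s baseline, read kinetically 180 s, then an EC20 dopamine challenge followed with a further 180 s calcium read.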
D2 antagonist: antagonists of human D2 dopamine receptor; P14416; HEK293 TREx D2 cells, calcium flux, dopamine EC80; inhibition, % at 10 µM; 340,000 tested, 2% active; in the data active = inhibition above about 30%; inactive = below that, where a call was filed; also: 0% is about no effect
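Tetracycline-induced HEK293 T-REx cells expressing D2 force-coupled to calcium signalling were dye-loaded, exposed to compound for 180 s, then challenged with an EC80 of dopamine; calcium flux was followed kinetically for a further 180 s.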
D2 ag-1: human D2 receptor agonism in beta-arrestin assay; 360,000 tested, 0.084% active; activation, % (no concentration beside the values); P14416; DiscoveRx PathHunter D2 beta-arrestin, luminescence, 90 min; 100% = 57 uM dopamine signal; in the data active = activation above about 40%; inconclusive = between about 15% and that limit
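DiscoveRx PathHunter D2 beta-arrestin cells (2,100/well) attached overnight, then compound-stimulated 90 min at 37 C in HBSS/10 mM HEPES/0.1% Tween-20 buffer; beta-galactosidase complementation read by luminescence after 1 h at ambient temperature. Dopamine 57 uM final (EC100) as control.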
D2 PAM-2: human D2 receptor positive allosteric modulation. AID 624464. DiscoveRx D2 beta-arrestin cells, luminescence, 90 min; 100% = 57 uM dopamine signal. 360,000 tested, 0.23% active. potentiation, % (concentration not given with the values); in the data active = potentiation above about 50%; inconclusive = mostly about 30% to 49%
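PathHunter D2 cells, attached overnight at 37 deg C, received compound in DMSO plus dopamine at EC20 (50 nM final) for 90 min at 37 deg C. Beta-arrestin recruitment was read as luminescence after 1 h with detection reagent at ambient temperature.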
D2 ag-2: activates the human D2 dopamine receptor. HEK293 T-REx D2 cells, calcium flux agonist mode. activation, % at 2 µM. 340,000 tested, 0.53% active;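 active = activation over 3 SD above normal in the single-dose calcium agonist read, cut at about 30% in these data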; also: 0% is about no effect
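Agonism scored from kinetic calcium signal (1 read/sec, 180 s) following compound pin transfer, after a 10 s baseline. Cells: HEK293 Trex line expressing inducible D2 receptor coupled to calcium, dye-loaded after overnight culture at 30 C.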
D3 ag: confirmation of human D3 dopamine receptor agonists, beta-arrestin; 2,300 tested, 4% active; shares compounds with D2 ag-2; DiscoveRx D3 beta-arrestin cells, luminescence, 90 min; Potency, µM (series often up to 76.9 µM), inactives show at the highest dose activation, hits mostly activators;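 also: potency is read from the fitted curve at half-maximal effect; 100% = dopamine control response; nearly all actives have a fitted effect of over 70% in size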
Target sequence (P35462 whole entry, looked up): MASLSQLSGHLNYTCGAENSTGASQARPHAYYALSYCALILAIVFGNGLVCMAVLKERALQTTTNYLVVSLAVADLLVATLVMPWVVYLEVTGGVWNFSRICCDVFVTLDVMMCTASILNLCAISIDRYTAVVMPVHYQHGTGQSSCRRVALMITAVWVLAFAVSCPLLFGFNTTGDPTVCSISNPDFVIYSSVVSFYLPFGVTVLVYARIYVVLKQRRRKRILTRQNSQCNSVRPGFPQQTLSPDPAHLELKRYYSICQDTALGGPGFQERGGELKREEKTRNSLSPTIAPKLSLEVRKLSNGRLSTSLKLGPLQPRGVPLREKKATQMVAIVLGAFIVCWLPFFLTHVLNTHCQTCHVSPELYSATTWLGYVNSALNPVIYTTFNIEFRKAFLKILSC
D2 ag-3: counter-screen for D3 agonists: human D2 dopamine receptor agonism | 2,300 tested, 5.9% active | DiscoveRx PathHunter D2 beta-arrestin, luminescence, 90 min; response scale: percent relative to full dopamine signal | AID 720507 | shares compounds with D2 ag-2 | Potency, µM (series often up to 76.9 µM), for inactives: at the highest dose activation, actives largely listed as activators; also: potency is read from the fitted curve at half-maximal effect; % of control where 0% means no effect; nearly all actives have a fitted effect of over 70% in size
Numbers without * were called inactive. Only some compounds are listed: those with a hit (about 2.4% of all), similar ones and a draw of the others. Unless noted, calls follow the shape of the dose curve; as a rule, active = well fitted activation curve with a large enough effect; inconclusive = small, poorly fitted or top-dose-only effect; inactive = flat fitted curve, though single readings scatter.

Screening Cc1ccccc1SCC(=O)Nc1cc(S(=O)(=O)N2CCOCC2)ccc1N1CCOCC1 returned D2 PAM-1 -10.3, D2 ag-1 4.3 and D2 PAM-2 -1.1.
Screening COc1cccc(CNc2ccc([N+](=O)[O-])cc2C)c1 returned D2 PAM-1 0.2, D2 antagonist -6.9, D2 ag-1 -4.1, D2 PAM-2 -27.7 and D2 ag-2 -1.1.
Cc1ccc(NC(=O)C(C)OC(=O)CCN=C2NS(=O)(=O)c3ccccc32)cc1 (configuration not stated) was read as D2 PAM-1 7.2, D2 antagonist 8.6, D2 ag-1 1.1, D2 PAM-2 -0.3 and D2 ag-2 -0.4.
For CN(C)S(=O)(=O)c1cc(NC(=O)CN2CCN(c3ccccc3F)CC2)ccc1Cl the results were D2 PAM-1 -10.6, D2 antagonist 53.2*, D2 ag-1 inconclusive, D2 PAM-2 5.3, D2 ag-2 54.0*, D3 ag inconclusive and D2 ag-3 inconclusive.
Cc1c(C(=O)NCc2ccccc2Cl)sc2nc3n(c(=O)c12)CCCC3 was read as D2 PAM-1 -7.2 and D2 ag-2 0.9.
COc1ccccc1Nc1nc(N)nc(CN2CCN(c3ccccc3)CC2)n1 was read as D2 PAM-1 -23.3, D2 antagonist 43.6*, D2 ag-1 6.5, D2 PAM-2 -5.8, D2 ag-2 52.3*, D3 ag -4.2% and D2 ag-3 8.7%.
Screening C/C=C/C(=O)OCC(=O)Nc1cccc(Br)c1 returned D2 PAM-1 -1.3, D2 antagonist -4.8, D2 ag-1 7.6, D2 PAM-2 -2.3 and D2 ag-2 4.3.
For O=C(CNS(=O)(=O)c1ccccc1)OCc1cccc([N+](=O)[O-])c1 the results were D2 PAM-1 -17.7, D2 antagonist -18.2, D2 ag-1 -0.7, D2 PAM-2 -20.5, D2 ag-2 41.3*, D3 ag -1.0% and D2 ag-3 -0.4%.
COc1ccc(NC(=O)CN(C)C(=O)C2CSC3(C)CCC(=O)N23)cc1 (configuration not stated) was read as D2 PAM-1 0.1, D2 antagonist -10.1, D2 ag-1 -3.3, D2 PAM-2 5.9, D2 ag-2 0.5, D3 ag -3.3% and D2 ag-3 0.7%.
Cc1ccc(S(=O)(=O)N(C)Cc2ccccc2)cc1C(=O)N1CCCCC1 was read as D2 PAM-1 -2.5, D2 antagonist -11.2, D2 ag-1 -3.6, D2 PAM-2 -15.5 and D2 ag-2 0.9.
Screening COc1ccc(OC)c(NC(=O)CCN2CCN(c3ccccc3)CC2)c1 returned D2 PAM-1 -28.1, D2 antagonist 80.4*, D2 ag-1 inconclusive, D2 PAM-2 5.8, D2 ag-2 86.6*, D3 ag inconclusive and D2 ag-3 inconclusive.
`Nc1c(-c2ccccc2)cnn1-c1cccc(Cl)c1` gave D2 PAM-1 5.8, D2 antagonist -5.2, D2 ag-1 5.6, D2 PAM-2 -1.7 and D2 ag-2 0.7.
`Cc1cccc(-n2ncc3c(N4CCN(CCO)CC4)ncnc32)c1` gave D2 PAM-1 0.3 and D2 ag-2 -0.3.
Screening CC(C)n1ncc2c(C(=O)N3CCN(Cc4ccc(Br)s4)CC3)cc(C3CC3)nc21 returned D2 PAM-1 -22.5, D2 antagonist 70.3*, D2 ag-1 inconclusive, D2 PAM-2 5.6, D2 ag-2 64.4*, D3 ag 23.8% and D2 ag-3 inconclusive.
For CCOC(=O)C1CCCN(S(=O)(=O)c2ccc(C)cc2)C1 (configuration not stated) the results were D2 PAM-1 3.1, D2 antagonist -14.0, D2 ag-1 -1.0, D2 PAM-2 0.1 and D2 ag-2 0.5.
`COC(=O)c1ccc(CN2CCCC(C(=O)c3cc(F)ccc3OC)C2)cc1` (configuration not stated) gave D2 PAM-1 -22.0, D2 antagonist 17.0, D2 ag-1 -0.6, D2 PAM-2 -3.3 and D2 ag-2 0.6.
C[C@@H]1O[C@@H](O[C@H]2[C@H](O)[C@@H](O)[C@H](Oc3c(-c4ccc(O)c(O)c4)oc4cc(O)cc(O)c4c3=O)O[C@@H]2CO)[C@H](O)[C@H](O)[C@H]1O was read as D2 PAM-1 9.8, D2 antagonist -17.2, D2 ag-1 -1.1, D2 PAM-2 -1.2, D2 ag-2 -1.3, D3 ag 0.4% and D2 ag-3 4.1%.
Screening COc1ccc(/C(N)=N/OC(=O)c2cccc([N+](=O)[O-])c2C)cc1 returned D2 PAM-1 -9.6, D2 antagonist -4.7, D2 ag-1 3.4, D2 PAM-2 3.7 and D2 ag-2 0.6.
Screening CCCC(C)C(=O)Nc1ncc(S(=O)(=O)c2ccc([N+](=O)[O-])cc2)s1 (configuration not stated) returned D2 PAM-1 9.6, D2 antagonist 18.6, D2 ag-1 14.3, D2 PAM-2 11.4, D2 ag-2 23.0, D3 ag inconclusive and D2 ag-3 24.0%.
Cc1ccc(C)c(OCC(=O)NNC(=O)CCN2CCN(c3ccccc3)CC2)c1 was read as D2 PAM-1 -33.0, D2 antagonist 80.0*, D2 ag-1 14.5, D2 PAM-2 -13.1, D2 ag-2 78.1*, D3 ag 18.4% and D2 ag-3 inconclusive.
Screening COc1ccccc1NC(=O)c1nnn(CC(=O)Nc2ccccc2)c1N returned D2 PAM-1 3.0, D2 antagonist 13.6, D2 ag-1 -0.5, D2 PAM-2 -1.8 and D2 ag-2 0.4.
CCN(CC)CCCn1c(=S)[nH]c2ncccc2c1=O was read as D2 PAM-1 -15.7, D2 antagonist 47.8*, D2 ag-1 3.5, D2 PAM-2 8.0, D2 ag-2 49.8*, D3 ag -6.0% and D2 ag-3 5.6%.
Oc1ccc(/C=N/N=C/c2ccc(O)c(O)c2)cc1O was read as D2 PAM-1 6.9, D2 antagonist 11.7, D2 ag-1 10.1, D2 PAM-2 4.1 and D2 ag-2 -0.4.
Cc1cccc(OCC(=O)Nc2cccc(C(=O)OCc3cc(=O)n4c(C)csc4n3)c2)c1 was read as D2 PAM-1 7.4 and D2 ag-2 1.9.
Screening CCn1c2ccccc2c2cc(CN3CCN(C(=O)c4ccco4)CC3)ccc21 returned D2 PAM-1 -13.6, D2 antagonist 28.8, D2 ag-1 -0.6, D2 PAM-2 -27.6, D2 ag-2 26.8, D3 ag inconclusive and D2 ag-3 15.5%.
Screening O=C1c2oc3ccccc3c(=O)c2C(c2cccc(O)c2)N1Cc1ccc(F)cc1 (configuration not stated) returned D2 PAM-1 8.0 and D2 ag-2 -0.3.
